Source: PubChem BioAssay (National Center for Advancing Translational Sciences (NCATS))
Shown are actives, neighbours in structure and some others; about 9.4% of the full set was active somewhere.
HTT ATP protect – qHTS Multiplex Assay to Identify Dual Action Probes in a Cell Model of Huntington: Cytoprotection (ATP); Potency, µM (top dose mostly 56.4 µM), inactives show cytoprotection (ATP increase), hits mostly activators; hit rate 0.14% among 230,000; PC12 HTT-Q103 induced, cytoprotection, ATP luminescence, 40 h; note: potency is the fitted concentration of half-maximal effect; % of control where 0% means no effect; nearly all actives have a fitted effect of over 45% in size
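PC12 cells with ecdysone-inducible HTT exon 1 Q103-GFP, induced with 100 nM tebufenozide and co-treated with library compounds in a dose series (1536-well, 1500 cells/well). Cytoprotection read as ATP content by ATPlite luminescence.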
HttQ103 aggreg – qHTS Multiplex Assay to Identify Dual Action Probes in a Cell Model of Huntington: Aggregate Formation (GFP) | hit rate 1.1% among 220,000 | PC12 HttQ103-GFP aggregates, Acumen cytometry, 40 h | Potency, µM (titrated, usually from 46.1 µM), inactives show at the highest dose activity change, negative = inhibition, hits mostly inhibitors; note: potency is the fitted concentration of half-maximal effect; % is set by controls: 0 for no effect and ±100 for the full control effect; nearly all actives have a fitted effect of over 60% in size
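PC12 cells with ecdysone-inducible HTT exon1 Q103-GFP, induced by 100 nM tebufenozide, given compounds in a concentration series. GFP aggregates (1–25 um, 6 SD above background) counted in lysates by laser-scanning cytometry, 488 nm excitation.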
HPGD inh – qHTS Assay for Inhibitors of HPGD (15-Hydroxyprostaglandin Dehydrogenase) | hit rate 4.3% among 150,000 | Potency, µM, for inactives: at the highest dose activity change, negative = inhibition, most hits filed as inhibitors | AID 894, 2007 | purified HPGD, NADH fluorescence kinetic, PGE2 substrate | 15-hydroxyprostaglandin dehydrogenase [NAD(+)] (Homo sapiens), P15428; active = well fitted inhibition curve with a large enough effect, not every such curve was filed as active; inconclusive = small, poorly fitted or top-dose-only effect, or another doubt; inactive = no such curve, though single readings can be large or run the other way; note: potency is the fitted concentration of half-maximal effect; % is set by controls: 0 for no effect and ±100 for the full control effect
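NADH formation kinetics: reaction with 30 uM PGE2 and 1 mM NAD+ (final), 20 nM enzyme, Tris-HCl pH 8 with Tween 20, after 15 min compound preincubation at room temperature. Fluorescence change, last versus first of five reads.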
IMPase Li cell – qHTS Assay for Identifying the Cell-Membrane Permeable IMPase Inhibitors: Potentiation with Lithium. CHO-M1 cells, IP1 TR-FRET (IP-One), carbachol + lithium. Potency, µM (highest dose often 59.4 µM), without a hit: at the top dose activity, negative = IMPase inhibition, usual class: inhibitors. hit rate 0.35% among 210,000. AID 1457, 2008;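 note: IP1 builds up when IMPase is blocked and the TR-FRET signal falls; potency is the fitted concentration of half-maximal effect; plate controls were basal vehicle for no effect and high inhibitor control for full effect; nearly all actives have a fitted effect of over 50% in size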
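CHO-M1, 2000 cells/well, 16–30 h culture; cpd + low Li+, 30 min 37C; lysis with d2-IP1/Eu-anti-IP1 Ab, 10 min RT; TR-FRET 665/620 ratio and 620 channel; AC50 via Hill.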
IMPase inh – qHTS Assay for Identifying the Cell-Membrane Permeable IMPase Inhibitors. Inositol monophosphatase 1 (Rattus norvegicus), P97697. CHO-M1 cells, IP1 accumulation, HTRF TR-FRET ratio. inhibition (IP1 accumulation), % at 46.1 µM. 120,000 tested, under 10 active; active = well fitted curve in the direction sought with a large enough effect in the signal ratio, not every such curve was filed as active; inconclusive = small, poorly fitted or top-dose-only effect, or a change in a side signal; inactive = no such curve, though single readings can be large or run the other way; the % refers to the signal ratio;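 note: cells stimulated with carbachol in lithium chloride buffer; plate controls were DMSO basal wells for no effect and reference inhibitor wells for full effect; higher means more IMPase inhibition seen as more IP1 and lower FRET ratio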
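Elevated IP1 in lysates lowers TR-FRET signal (665/620 ratio and 620 channel reported). Cells were CHO-M1, given carbachol (50 uM as added) plus 50mM LiCl, pH 7.4, 30 min, 37C; compounds titrated up to 46 uM; AC50 by Hill equation.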
ALDH1A1 inh – qHTS Assay for Inhibitors of Aldehyde Dehydrogenase 1 (ALDH1A1); Aldehyde dehydrogenase 1A1 (Homo sapiens), P00352; Purified ALDH1A1, NADH fluorescence, propionaldehyde substrate; Potency, µM (top dose mostly 75.3 µM), inactives show at the top dose activity, negative = inhibition, actives largely listed as inhibitors; hit rate 7.3% among 220,000; active = well fitted inhibition curve with a large enough effect, not every such curve was filed as active; inconclusive = small, poorly fitted or top-dose-only effect, or another doubt; inactive = no such curve, though single readings can be large or run the other way;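 note: potency is the fitted concentration of half-maximal effect; plate controls were no enzyme wells and a reference inhibitor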
Target sequence (P00352 whole entry, looked up): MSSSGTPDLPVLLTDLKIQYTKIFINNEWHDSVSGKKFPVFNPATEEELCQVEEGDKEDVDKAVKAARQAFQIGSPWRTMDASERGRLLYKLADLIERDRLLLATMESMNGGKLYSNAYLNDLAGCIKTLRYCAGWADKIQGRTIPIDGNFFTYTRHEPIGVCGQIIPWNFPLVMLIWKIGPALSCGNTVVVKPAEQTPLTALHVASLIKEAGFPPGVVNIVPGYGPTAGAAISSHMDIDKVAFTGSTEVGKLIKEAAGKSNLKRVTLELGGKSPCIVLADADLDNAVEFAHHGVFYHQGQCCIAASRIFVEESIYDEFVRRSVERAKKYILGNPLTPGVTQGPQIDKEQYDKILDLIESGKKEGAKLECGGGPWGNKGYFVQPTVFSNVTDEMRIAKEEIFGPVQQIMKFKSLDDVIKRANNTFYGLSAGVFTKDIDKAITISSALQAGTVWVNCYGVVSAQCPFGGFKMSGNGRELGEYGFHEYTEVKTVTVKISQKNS
Numbers without * were called inactive; [ ] = another dose, or the depositor's remark. Unless noted, calls come from the whole dose curve; as a rule, active = well fitted curve in the direction sought with a large enough effect; inconclusive = small, poorly fitted or top-dose-only effect, or another doubt; inactive = no such curve, though single readings can be large; an effect the other way counts as inactive or inconclusive.

Results for O=C(O)c1ccc(C[n+]2c(-c3ccccc3)csc2Nc2ccccc2)cc1 ?
HTT ATP protect: 18.5%[1.9 µM]; HttQ103 aggreg: 1.5%; HPGD inh: 15.8µM*; IMPase Li cell: 1.3%; IMPase inh: -3.0; ALDH1A1 inh: -13.6%

How did Cc1cc(NC(=O)CN2CC3CC(C2)c2cccc(=O)n2C3)nc2c1c(=O)oc1ccccc12 (stereo not drawn) do in these assays?
HTT ATP protect: 5.3%; HttQ103 aggreg: -9.4%; HPGD inh: -0.3%; IMPase Li cell: 23.0%[38.3 µM]; IMPase inh: -7.1; ALDH1A1 inh: 28.2µM*

Results for O=C(C1=C(O)C(=O)N(c2nccs2)C1c1ccccc1)c1cc2ccccc2o1 (stereo not drawn) ?
HTT ATP protect: 3.8%[10 µM]; HttQ103 aggreg: 0.9%[9.22 µM]; ALDH1A1 inh: 22.4µM*

How did CCN1C(=O)/C(=C\c2cn(-c3ccccc3)nc2-c2cccnc2)SC1=S do in these assays?
HTT ATP protect: -9.2%; HttQ103 aggreg: 13.7%; IMPase Li cell: 3.6%; ALDH1A1 inh: 0.8%

What do the screens show for `COCCNC(=S)Nc1ccc(Cl)c(Cl)c1`?
HTT ATP protect: 25.7%; HttQ103 aggreg: -9.8%; IMPase Li cell: -2.2%; ALDH1A1 inh: 9.8%

Results for NC(=S)NCCC[C@H](N)C(=O)O ?
HTT ATP protect: -13.6%; IMPase Li cell: -3.5%; ALDH1A1 inh: inconclusive

Results for C=C1CCC2C(CC2(C)C)C(=C)CC/C1=N/O (stereo not drawn) ?
HPGD inh: -5.9%; IMPase Li cell: 18.9%; ALDH1A1 inh: -0.3%

Results for O=C1C=C[C@@H](O)[C@H]2[C@@H]3C(=O)N(Cc4ccccc4)C(=O)[C@@H]3CC[C@H]12 ?
HTT ATP protect: 4.2%[10 µM]; ALDH1A1 inh: 3.16µM*

What do the screens show for `CCOC(=O)c1ccc(N2Cc3ccccc3C2=NC(=O)c2ccncc2)cc1`?
HTT ATP protect: -6.0%; HttQ103 aggreg: -0.3%; IMPase Li cell: -4.2%; ALDH1A1 inh: -5.6%

Results for CCOC(=O)c1c(NC(=O)CN2CCCc3ccccc32)sc(C)c1C ?
HTT ATP protect: 7.0%[1.9 µM]; HttQ103 aggreg: -12.4%; HPGD inh: -9.0%; IMPase Li cell: 12.2%; IMPase inh: 11.3; ALDH1A1 inh: inconclusive

What do the screens show for `CC(=O)c1ccc(OC(C)C)c(CSc2nc(O)cc(=O)[nH]2)c1`?
HTT ATP protect: 16.7%; HttQ103 aggreg: inconclusive; HPGD inh: 3.55µM*; IMPase Li cell: -1.5%[38.3 µM]; IMPase inh: 7.7; ALDH1A1 inh: inconclusive

Results for CCCNC(=O)c1ccc2c(=O)n(Cc3ccco3)c(=S)[nH]c2c1 ?
HTT ATP protect: -32.4%; HttQ103 aggreg: 3.2%; IMPase Li cell: -3.4%; ALDH1A1 inh: 7.08µM*

How did COCCN(C(=O)CNC(=O)c1cccs1)C(C(=O)NC1CCCCC1)c1ccco1 (stereo not drawn) do in these assays?
HTT ATP protect: -17.5%[10 µM]; HttQ103 aggreg: 5.4%; HPGD inh: -10.6%; IMPase Li cell: 1.4%[38.3 µM]; IMPase inh: 1.9; ALDH1A1 inh: -9.7%

Results for O=C(Cn1ncc(Cl)c(Cl)c1=O)NC1CCS(=O)(=O)C1 (stereo not drawn) ?
HTT ATP protect: 1.0%[10 µM]; HttQ103 aggreg: -14.3%[9.22 µM]

Results for COCCn1c(=O)c(-c2cc(F)cc(F)c2)nc2cnc(Oc3cccc(Cl)c3)nc21 ?
HTT ATP protect: -67.1%; HPGD inh: inconclusive; IMPase Li cell: 17.1%; ALDH1A1 inh: inconclusive

What do the screens show for `COc1ccc(-c2nc(C)sc2C)cc1`?
HTT ATP protect: -10.8%[10 µM]; HttQ103 aggreg: 9.7%; HPGD inh: 28.2µM*; IMPase Li cell: 2.8%; ALDH1A1 inh: inconclusive

What do the screens show for `CCOc1cccc(OCCCn2c(-c3ccc(Br)cc3)nc3ccccc3c2=O)c1`?
IMPase inh: -14.4
